Source: PubChem BioAssay
Values joined by “and” are separate entries in the source; they are usually repeats but may differ in a detail not shown here. Equal entries are not always repeated. Where a structure was tested more than once in an assay, its records may differ in their call. Active and inactive are the calls of the source. Unless noted, no stated cut-off is given here; in the data, active means parasite load remaining mostly below about 12% (no sharp cut-off); inactive means mostly above about 10%.

Assays:
[1] = P. berghei load reduction in hepatocytes – cell-based, HepG2, luciferase luminescence, HepG2 viability, primary screen (AID 624349);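 further: 100% = mean of DMSO negative control wells on the same plate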; settings: P. berghei liver stage in HepG2, luciferase luminescence, concentration not given here; parasite load remaining: stronger effect = lower value; viability: measured here: HepG2 viability without parasites
[2] = Wnt pathway potentiators raising nuclear beta-catenin – imaging, WNT3A-conditioned medium, mouse C2C12, NPC library, primary screen (AID 1117326; in the data active means nuclear beta-catenin stimulation mostly above about 4.2%, no sharp cut-off; inactive means mostly below about 10%; further: reference of the scale not given here); settings: stronger effect = higher value
[3] = stimulators of insulin release from INS-1E, primary screen, cell-based, 5 mM glucose, NPC library (AID 1117329;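 active means compound raises insulin release from rat beta cells at 5 mM glucose, no numeric limit stated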; further: reference of the scale not given here); settings: rat INS-1E insulin secretion, at 10 µM, stronger effect = higher value
[4] = growth inhibition of GSK3B-pretreated HCT116 cells – cell-based, CellTiter-Glo, 0.2 to 20 µM (AID 1117336;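 active means compounds lowering colon cancer cell viability after pretreatment blocking the GSK3B kinase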); settings: HCT116 viability after GSK3B inhibitor, at 20 µM, stronger effect = higher value
[5] = inhibition of endothelial tube formation, primary screen, imaging, VEGF stimulated, CD31 staining, tube area, NPC library (AID 1117340;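 active means compound that reduces growth-factor-driven endothelial tube area in a mixed cell culture, no cutoff stated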); settings: VEGF-stimulated ADSC/ECFC co-culture, at 10 µM, stronger effect = higher value
[6] = GLP1 release stimulators, primary, NCI-H716, NPC library (AID 1117341;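 active means compound raises GLP1 secretion from the human gut endocrine cells, with no numeric limit stated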; further: reference of the scale not given here); settings: NCI-H716 cells, at 10 µM, stronger effect = higher value
[7] = HCT116 colon cancer cell growth inhibition, primary screen, CellTiter-Glo luminescence, NPC library (AID 1117342;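 active means compounds that lower survival of HCT116 colon cancer cells in the luminescence readout, no numeric limit stated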); settings: at 20 µM (top of the series)
[8] = reduced SW480 viability measured with CellTiter-Glo, NPC library, primary (AID 1117343;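 active means compounds that lower viability of the colon cancer cells in the luminescence readout, with no numeric limit stated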); settings: CellTiter-Glo luminescence; at 20 µM (top of the series)
[9] = NPC library primary testing for decreased DLD-1 cell viability via CellTiter-Glo (AID 1117346;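 active means compounds that lower survival of DLD-1 colon cancer cells in the luminescence readout, no cutoff given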); settings: DLD-1 viability, CellTiter-Glo luminescence; at 20 µM (top of the series)
[10] = target: 6-phosphogluconate dehydrogenase, decarboxylating (Homo sapiens) (UniProt P52209); assay: inhibition of human phosphogluconate dehydrogenase – biochemical, recombinant enzyme, NADPH absorbance, primary screen (AID 1159550;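 active means at least 20% inhibition of 6-phosphogluconate dehydrogenase activity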); settings: recombinant 6PGD, NADPH absorbance 341 nm; at 10 µM; stronger effect = higher value
6-phosphogluconate dehydrogenase, decarboxylating (Homo sapiens), sequence (P52209 whole entry, looked up): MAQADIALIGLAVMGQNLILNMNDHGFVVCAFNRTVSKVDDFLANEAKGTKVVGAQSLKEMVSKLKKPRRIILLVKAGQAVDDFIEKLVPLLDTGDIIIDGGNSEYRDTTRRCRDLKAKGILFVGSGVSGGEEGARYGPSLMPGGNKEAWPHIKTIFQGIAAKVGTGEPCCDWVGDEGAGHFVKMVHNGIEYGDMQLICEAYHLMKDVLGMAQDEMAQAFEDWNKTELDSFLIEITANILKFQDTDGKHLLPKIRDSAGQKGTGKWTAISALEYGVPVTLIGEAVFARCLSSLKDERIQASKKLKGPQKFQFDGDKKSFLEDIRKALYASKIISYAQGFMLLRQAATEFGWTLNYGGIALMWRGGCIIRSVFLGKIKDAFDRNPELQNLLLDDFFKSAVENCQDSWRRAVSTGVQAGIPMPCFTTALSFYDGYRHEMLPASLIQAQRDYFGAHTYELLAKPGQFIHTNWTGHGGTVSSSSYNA

Compound | parasite load remaining [1] | viability [1] | nuclear beta-catenin stimulation ([2]; at 10 µM) | nuclear beta-catenin stimulation ([2]; stimulation, at 2 µM) [%] | insulin secretion stimulation [3] | viability decrease [4] | tube area decrease [5] | GLP1 secretion stimulation [6] | inhibition of viability [7] | viability decrease (inhibition) [8] | viability decrease (inhibition) [9] | inhibition [10]
CC(=O)Nc1ccc(S(=O)(=O)Nc2ccc([N+](=O)[O-])cc2)cc1 | 152% (inactive) and 62.3% (inactive) | 92.2% and 117% | 1.1% (inactive) | 1.4 | -0.2% (inactive) | 9.9% (inactive) | 18.2% (inactive) | 3.6% (inactive) | -1.57% (inactive) | 11.5% (inactive) | -3.8% (inactive) | 0.544% (inactive)
CN1CCC(=C2c3ccccc3Sc3ccccc32)CC1 | 16.9% (inactive) and 99.5% (inactive) and 91.2% (inactive) | 43.6% and 70.3% and 91.9% | -0.1% (inactive) | 1.3 | 28.8% (active) | 77.2% (active) | 51.9% (active) | -3.3% (inactive) | 36.4% (inactive) | 80.2% (active) | 23.6% (inactive) | 13.2% (inactive)
CC[N+](C)(C)Cc1ccccc1Br | 80.1% (inactive) | 101% | -0.9% (inactive) | 0.3 | 2.5% (inactive) | -18.7% (inactive) | 10% (inactive) | -3% (inactive) | 27.2% (inactive) | -1.6% (active) | 10.8% (inactive) | -1.68% (inactive)
CCCOc1ccc2nc(NC(=O)OC)[nH]c2c1 | 150% (inactive) and 18.1% (inactive) and 53.4% (inactive) | 91% and 99.5% and 84% | 77% (active) | 60.9 | 1.2% (inactive) | 27% (inactive) | 107% (active) | -1.2% (inactive) | 57.5% (active) | 14.3% (inactive) | 38.1% (inactive) | 2.75% (inactive)
CC(C(=O)O)c1ccc2c(c1)[nH]c1ccc(Cl)cc12 (centres undefined) | 138% (inactive) and 52% (inactive) | 73.1% and 91.7% | -0.6% (inactive) | 1.1 | 0.1% (inactive) | 6.1% (inactive) | 17.9% (inactive) | 4.6% (inactive) | 1.67% (inactive) | 36% (inactive) | 14.1% (inactive) | -6.34% (inactive)
CC(N)CCCC(C)(C)O (centres undefined) | 31.8% (inactive) and 120% (inactive) and 114% (inactive) | 50.3% and 90.2% and 93.5% | 2.3% (inactive) | 1.6 | 0.6% (inactive) | -36.1% (inactive) | -13.2% (inactive) | -1.9% (inactive) | -2.33% (inactive) | 13% (inactive) | -0.1% (inactive) | -2.18% (inactive)
O=C(O)c1ccccc1O | 90.3% (inactive) and 39.7% (inactive) | 79.5% and 93.6% | 0.5% (inactive) | -0.8 | -0.3% (inactive) | 7.5% (inactive) | 5.9% (inactive) | 6% (inactive) | 10.8% (inactive) | -3.3% (inactive) | -1.7% (inactive) | 1.06% (inactive)
COc1ccc(NS(=O)(=O)c2ccc(N)cc2)nn1 | 118% (inactive) and 103% (inactive) and 48% (inactive) | 101% and 69.5% and 83.6% | -1.8% (inactive) | 2.2 | 0.2% (inactive) | -9.5% (inactive) | 14% (inactive) | 0.3% (inactive) | -7.97% (inactive) | 2.4% (inactive) | -8.6% (inactive) | -7.32% (inactive)
CC(C)N=C(N)/N=C(\N)Nc1ccc(Cl)cc1 | 38.3% (inactive) and -0.12% (active) | 66.1% and 93.4% | 1.1% (inactive) | 0.3 | -3.1% (inactive) | 14.7% (inactive) | 1.9% (inactive) | 5.1% (inactive) | 13.5% (inactive) | 67.6% (active) | 27.1% (inactive) | 2.42% (inactive)
Cn1c(=O)c2c(ncn2CCO)n(C)c1=O | 29.7% (inactive) and 108% (inactive) | 47.6% and 91.1% | 2.5% (inactive) | 1.4 | 1.4% (inactive) | 15.8% (inactive) | -12.3% (inactive) | -0.6% (inactive) | -8% (inactive) | -1.2% (inactive) | -21.2% (inactive) | -5.12% (inactive)
Nc1ncnc2c1ncn2[C@@H]1O[C@H](CO)[C@@H](O)[C@H]1O | 102% (inactive) and 72.2% (inactive) | 77.4% and 98.9% | 10.9% (inactive) | 1.8 | 2.7% (inactive) | 41.9% (inactive) | 30.3% (inactive) | -0.1% (inactive) | 33.7% (inactive) | 27% (inactive) | 19.1% (inactive) | 2.2% (inactive)
Cc1ccnc(NS(=O)(=O)c2ccc(N)cc2)n1 | 74% (inactive) and 287% (inactive) and 42.8% (inactive) | 92.3% and 68.7% and 98.8% | 3.8% (inactive) | 1.5 | -0.3% (inactive) | 9.35% (inactive) | -12.6% (inactive) | 2.1% (inactive) | 2.4% (inactive) | 31.8% (inactive) | 7.5% (inactive) | 2.58% (inactive)
